# Measured values taken from PubChem BioAssay.
# Results filed as inconclusive are left out. The source made the active and inactive calls.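 How the source made its calls, unless noted: active means efflux inhibition above 0.42, the validation set average plus 4 SD; inconclusive means no clear call, values can overlap the other calls; inactive means the rest.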
# Legend:
# [1] = rapamycin-like changes in RPL19A-GFP expression – cell-based, S. cerevisiae, multiplex flow cytometry, primary screen (AID 1862; in the data active means percent of DMSO control GFP below about 86%;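 further: lower values mimic rapamycin by blocking the RPL19A rise seen in DMSO cells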); conditions: S. cerevisiae RPL19A-GFP strain, flow cytometry fluorescence, 3 h; at 10 µM; stronger effect = lower value
# [2] = TOR pathway GLN3 branch reporter MEP2-GFP changes – S. cerevisiae, multiplex flow cytometry, primary screen (AID 1867;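 active means GFP response, as percent of the DMSO control, above the screen-wide mean plus 3 SD, about 139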;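 further: median GFP channel fluorescence of barcode-gated MEP2-GFP cells measured by flow cytometry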); conditions: S. cerevisiae MEP2-GFP strain, 3 h, at 10 µM, stronger effect = higher value, 100% means same as DMSO wells
# [3] = TOR pathway RTG branch CIT2 reporter changes – S. cerevisiae, GFP fusion, multiplex flow cytometry, primary screen (AID 1870;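 active means percent response above a set limit, the screen-wide mean plus 3 SD, cut at about 130% in these data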;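 further: barcoded CIT2-GFP strain pooled with four other GFP strains with rapamycin as positive control; median GFP fluorescence per well over plate mean of DMSO wells so 100% = DMSO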); conditions: S. cerevisiae CIT2-GFP expression, 3 h, at 10 µM, stronger effect = higher value
# [4] = TOR pathway LAP4-GFP level changes – S. cerevisiae, multiplex flow cytometry, primary screen (AID 1873;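 active means GFP signal, as percent of the solvent control, above the screen mean plus 3 SD, about 149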); conditions: S. cerevisiae LAP4-GFP expression, 3 h, at 10 µM, stronger effect = higher value
# [5] = yeast AGP1-GFP level changes, GLN3 branch – cell-based, multiplex flow cytometry, S. cerevisiae, primary screen (AID 1887;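 active means GFP signal above the screen-wide mean plus 3 SD, that is over about 124.5% of the solvent control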;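 further: AGP1-GFP fusion strain of S. cerevisiae within a five-strain barcoded multiplex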); conditions: 3 h, at 10 µM, stronger effect = higher value
# [6] = reduced mouse 2C T cell binding to pMHC/ICAM-1 vesicles – MLPCN validation set, flow cytometry, LFA-1/ICAM-1 modulator project, pilot screen (AID 2523;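 active means response below a set limit, under 55% cells CD8-positive and vesicle-bound, and CD8 cells' 90th-percentile brightness under 279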;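 on vesicle binding response: mean PE anti-B7-1 fluorescence of CD8+ cells relative to row control; 100% = QL9-loaded vesicles with DMSO vehicle in the same plate row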); conditions: 2C mouse CD8+ T cells, at 7 µM, stronger effect = lower value; double positive events: measured here: CD8+/vesicle+ event percentage
# [7] = target: Integrin beta-1 (Homo sapiens) + Integrin alpha-4 (Homo sapiens) (UniProt P13612+P05556); assay: alpha4beta1 integrin LIBS antibody binding reduction – U937 cells, HUTS-21 mAb, flow cytometry, validation set, VLA-4 allosteric modulator project, pilot screen (AID 2674;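 active means inhibition above 50%, about 3 SD of the validation set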;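 further: antibody binding induced by the VLA-4 ligand LDV present at three times its Kd; 0% = LDV ligand with antibody and no compound and 100% = antibody without LDV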); conditions: HUTS-21 LIBS mAb binding, at 6.7 µM, stronger effect = higher value, binding induced by LDV ligand
# Chain of Integrin beta-1 (Homo sapiens) + Integrin alpha-4 (Homo sapiens) (P05556 whole entry, looked up): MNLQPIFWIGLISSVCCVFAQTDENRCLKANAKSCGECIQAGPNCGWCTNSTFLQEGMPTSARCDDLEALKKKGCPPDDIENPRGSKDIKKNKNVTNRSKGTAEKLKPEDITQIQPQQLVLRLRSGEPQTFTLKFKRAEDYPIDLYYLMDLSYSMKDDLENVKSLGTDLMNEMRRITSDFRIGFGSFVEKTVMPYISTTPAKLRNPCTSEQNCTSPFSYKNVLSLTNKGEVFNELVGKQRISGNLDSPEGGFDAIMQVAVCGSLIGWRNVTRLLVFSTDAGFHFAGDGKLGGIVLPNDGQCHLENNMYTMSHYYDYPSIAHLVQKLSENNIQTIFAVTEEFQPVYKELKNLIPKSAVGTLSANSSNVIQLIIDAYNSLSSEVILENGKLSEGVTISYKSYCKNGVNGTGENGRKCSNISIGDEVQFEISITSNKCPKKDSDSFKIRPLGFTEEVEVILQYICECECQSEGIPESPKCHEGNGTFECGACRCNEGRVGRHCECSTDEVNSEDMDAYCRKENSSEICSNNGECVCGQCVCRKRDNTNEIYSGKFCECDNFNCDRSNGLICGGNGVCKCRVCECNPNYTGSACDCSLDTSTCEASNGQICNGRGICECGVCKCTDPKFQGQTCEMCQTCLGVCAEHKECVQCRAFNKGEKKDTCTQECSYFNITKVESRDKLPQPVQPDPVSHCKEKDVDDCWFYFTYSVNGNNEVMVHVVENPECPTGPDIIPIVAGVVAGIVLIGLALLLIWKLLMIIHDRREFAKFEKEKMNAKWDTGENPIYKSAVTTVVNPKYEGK
# Chain of Integrin beta-1 (Homo sapiens) + Integrin alpha-4 (Homo sapiens) (P13612 whole entry, looked up): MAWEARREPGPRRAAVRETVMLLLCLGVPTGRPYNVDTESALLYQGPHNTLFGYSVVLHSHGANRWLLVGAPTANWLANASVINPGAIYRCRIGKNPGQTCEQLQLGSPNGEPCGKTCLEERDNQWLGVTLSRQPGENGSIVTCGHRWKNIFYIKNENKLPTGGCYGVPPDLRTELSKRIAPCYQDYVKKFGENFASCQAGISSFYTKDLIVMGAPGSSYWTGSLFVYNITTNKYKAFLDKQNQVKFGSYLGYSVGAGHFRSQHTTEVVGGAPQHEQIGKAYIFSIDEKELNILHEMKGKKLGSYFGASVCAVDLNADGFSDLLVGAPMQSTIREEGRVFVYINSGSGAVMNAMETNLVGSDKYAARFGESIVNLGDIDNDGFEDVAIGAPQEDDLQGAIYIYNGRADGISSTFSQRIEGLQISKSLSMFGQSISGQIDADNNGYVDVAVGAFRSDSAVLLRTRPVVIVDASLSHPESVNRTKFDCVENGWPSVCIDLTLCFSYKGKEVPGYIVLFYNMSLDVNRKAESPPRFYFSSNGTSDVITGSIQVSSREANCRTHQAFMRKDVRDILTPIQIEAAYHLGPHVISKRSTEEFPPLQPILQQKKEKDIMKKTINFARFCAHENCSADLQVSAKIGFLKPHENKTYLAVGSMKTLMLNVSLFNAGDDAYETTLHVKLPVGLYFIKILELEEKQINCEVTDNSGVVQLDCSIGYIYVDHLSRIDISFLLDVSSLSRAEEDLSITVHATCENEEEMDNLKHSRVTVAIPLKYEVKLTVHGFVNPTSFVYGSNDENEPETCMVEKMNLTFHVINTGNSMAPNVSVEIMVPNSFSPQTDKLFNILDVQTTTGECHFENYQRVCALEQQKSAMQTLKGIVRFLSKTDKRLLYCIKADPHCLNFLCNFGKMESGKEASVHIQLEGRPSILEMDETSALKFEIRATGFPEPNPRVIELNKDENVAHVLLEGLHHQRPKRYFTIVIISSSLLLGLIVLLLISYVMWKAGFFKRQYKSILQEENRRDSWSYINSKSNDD
# [8] = calorie-restriction mimetic ROS inhibitors, yeast – validation compound set, pilot screen (AID 2706;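 active means superoxide response below 65% of plate, a cut near 3 SD across the whole screen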;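 further: yeast exposed to compound for one week at 30 degrees C before staining; 100% = mean of all compound wells on the same plate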); conditions: S. cerevisiae aging, superoxide DHE fluorescence; at 10 µM, stronger effect = lower value
# [9] = target: Beta-adrenergic receptor kinase 1 (Homo sapiens) (UniProt P25098); assay: GRK2 binders displacing RNA aptamer, biochemical, validation, human GRK2, bead flow cytometry (AID 488806;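 active means aptamer binding inhibition above 30%, about 3 SD of noise from non-fluorescent compounds; inactive means inhibition at or below 30%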); conditions: bead-bound GRK2, FAM-aptamer displacement, at 10 µM, stronger effect = higher value
# Chain of Beta-adrenergic receptor kinase 1 (Homo sapiens) (P25098 whole entry, looked up): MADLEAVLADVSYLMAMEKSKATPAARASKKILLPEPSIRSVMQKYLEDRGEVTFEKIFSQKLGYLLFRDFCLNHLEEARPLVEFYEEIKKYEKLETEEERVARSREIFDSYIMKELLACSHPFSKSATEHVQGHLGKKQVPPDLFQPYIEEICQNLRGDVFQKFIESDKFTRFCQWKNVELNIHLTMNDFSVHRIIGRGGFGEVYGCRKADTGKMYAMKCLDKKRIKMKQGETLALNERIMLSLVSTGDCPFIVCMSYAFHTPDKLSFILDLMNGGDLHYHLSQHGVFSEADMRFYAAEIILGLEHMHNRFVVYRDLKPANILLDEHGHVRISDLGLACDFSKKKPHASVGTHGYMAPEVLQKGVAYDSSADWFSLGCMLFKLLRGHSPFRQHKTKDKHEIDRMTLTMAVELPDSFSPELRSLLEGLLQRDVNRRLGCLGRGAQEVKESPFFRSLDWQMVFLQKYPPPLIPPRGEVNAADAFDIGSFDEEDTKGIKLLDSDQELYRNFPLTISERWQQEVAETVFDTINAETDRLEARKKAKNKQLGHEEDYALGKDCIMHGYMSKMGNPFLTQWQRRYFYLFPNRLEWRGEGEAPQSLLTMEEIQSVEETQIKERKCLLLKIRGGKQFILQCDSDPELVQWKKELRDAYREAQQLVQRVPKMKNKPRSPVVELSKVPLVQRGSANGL
# [10] = target: AP-2 complex subunit beta (Homo sapiens) (UniProt P63010); assay: beta-arrestin/AP2 interaction blockers – biochemical, validation set, GST-AP2 beads, flow cytometry, pilot screen (AID 504541;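 active means inhibition above 54%, about 3 SD of non-fluorescent compounds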;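 further: AP2 carries R879A mutation and is captured from E. coli lysate; bead-bound FITC arrestin peptide fluorescence measuring arrestin peptide binding to AP2; 0% = DMSO wells and 100% = excess unlabeled arrestin peptide control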); conditions: FITC arrestin peptide, at 10 µM, stronger effect = higher value, AP2 beta2 appendage fragment, R879A mutant
# Chain of AP-2 complex subunit beta (Homo sapiens) (P63010 whole entry, looked up, the tested form may be a part, one chain of several): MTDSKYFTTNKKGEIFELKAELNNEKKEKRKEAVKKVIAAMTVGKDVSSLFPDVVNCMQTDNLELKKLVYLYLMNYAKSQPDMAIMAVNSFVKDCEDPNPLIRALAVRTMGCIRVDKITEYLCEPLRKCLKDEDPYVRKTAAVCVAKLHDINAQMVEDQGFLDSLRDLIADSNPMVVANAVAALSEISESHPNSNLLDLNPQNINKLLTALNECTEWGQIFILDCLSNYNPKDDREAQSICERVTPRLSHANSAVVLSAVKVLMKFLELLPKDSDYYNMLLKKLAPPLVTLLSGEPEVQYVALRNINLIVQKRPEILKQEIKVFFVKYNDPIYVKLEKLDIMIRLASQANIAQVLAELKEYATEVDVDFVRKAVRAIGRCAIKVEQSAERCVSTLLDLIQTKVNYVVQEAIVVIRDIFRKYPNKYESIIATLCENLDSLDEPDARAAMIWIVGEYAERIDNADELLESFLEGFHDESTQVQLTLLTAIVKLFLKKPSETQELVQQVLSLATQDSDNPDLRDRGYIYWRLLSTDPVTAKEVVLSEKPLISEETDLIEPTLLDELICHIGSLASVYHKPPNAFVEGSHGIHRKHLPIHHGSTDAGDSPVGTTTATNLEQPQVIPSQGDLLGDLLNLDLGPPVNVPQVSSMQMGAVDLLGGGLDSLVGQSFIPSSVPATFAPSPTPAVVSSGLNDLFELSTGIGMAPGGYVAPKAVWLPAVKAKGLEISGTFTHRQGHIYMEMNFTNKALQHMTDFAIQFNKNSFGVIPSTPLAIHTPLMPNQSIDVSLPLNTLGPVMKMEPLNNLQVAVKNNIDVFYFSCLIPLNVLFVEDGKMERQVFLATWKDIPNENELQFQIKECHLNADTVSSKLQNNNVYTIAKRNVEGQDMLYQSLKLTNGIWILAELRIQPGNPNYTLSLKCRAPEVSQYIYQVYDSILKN
# [11] = cytosolic pH regulators acting via V-ATPase – S. cerevisiae, pHLuorin, HTS validation (AID 504600; in the data active means response above about 15%;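 further: plate controls were DMSO for no effect and reference compound for full effect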); conditions: V-ATPase proton transport, at 10 µM, stronger effect = higher value
# [12] = test system: anti-desmoglein-3 scFv antibody binding to human DSG3; assay: blockers of pathogenic pemphigus antibody–desmoglein-3 binding – biochemical, validation compound set, bead-based, flow cytometry, pilot screen (AID 588368;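 active means binding below the plate cutoff, the plate median minus 3 SD, with a reading above zero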;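 further: signal is the median channel fluorescence of bead-bound GFP antibody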); conditions: Protein G beads, DSG3-Fc, scFv-GFP binding, at 10 µM, stronger effect = lower value
# [13] = Nile Red efflux blockade in pump-expressing yeast – validation compound set, multiplex, phenotypic, pilot screen (AID 588506);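 further: Nile Red retained in cells so higher fluorescence means more efflux inhibition; 0 = negative control wells and 1 = enniatin B 25 µM full block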; conditions: S. cerevisiae pump-expressing triplex, Nile Red efflux flow cytometry; at 10 µM; stronger effect = higher value; the pumps come from Candida albicans
# [14] = target: ATP-binding cassette sub-family B member 6 (Homo sapiens) (UniProt Q9NP58); assay: blockers of ABCB6-driven porphyrin uptake – K562-ABCB6 cells, flow cytometry, validation set, pilot screen (AID 588550;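 active means inhibition above the screen-wide mean plus 3 SD, about 51%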;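 further: 0% = DMSO wells and 100% = benzethonium chloride 70 µM positive control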); conditions: K562-ABCB6 porphyrin accumulation, 1 h, at 10 µM, stronger effect = higher value
# Chain of ATP-binding cassette sub-family B member 6 (Homo sapiens) (Q9NP58 whole entry, looked up): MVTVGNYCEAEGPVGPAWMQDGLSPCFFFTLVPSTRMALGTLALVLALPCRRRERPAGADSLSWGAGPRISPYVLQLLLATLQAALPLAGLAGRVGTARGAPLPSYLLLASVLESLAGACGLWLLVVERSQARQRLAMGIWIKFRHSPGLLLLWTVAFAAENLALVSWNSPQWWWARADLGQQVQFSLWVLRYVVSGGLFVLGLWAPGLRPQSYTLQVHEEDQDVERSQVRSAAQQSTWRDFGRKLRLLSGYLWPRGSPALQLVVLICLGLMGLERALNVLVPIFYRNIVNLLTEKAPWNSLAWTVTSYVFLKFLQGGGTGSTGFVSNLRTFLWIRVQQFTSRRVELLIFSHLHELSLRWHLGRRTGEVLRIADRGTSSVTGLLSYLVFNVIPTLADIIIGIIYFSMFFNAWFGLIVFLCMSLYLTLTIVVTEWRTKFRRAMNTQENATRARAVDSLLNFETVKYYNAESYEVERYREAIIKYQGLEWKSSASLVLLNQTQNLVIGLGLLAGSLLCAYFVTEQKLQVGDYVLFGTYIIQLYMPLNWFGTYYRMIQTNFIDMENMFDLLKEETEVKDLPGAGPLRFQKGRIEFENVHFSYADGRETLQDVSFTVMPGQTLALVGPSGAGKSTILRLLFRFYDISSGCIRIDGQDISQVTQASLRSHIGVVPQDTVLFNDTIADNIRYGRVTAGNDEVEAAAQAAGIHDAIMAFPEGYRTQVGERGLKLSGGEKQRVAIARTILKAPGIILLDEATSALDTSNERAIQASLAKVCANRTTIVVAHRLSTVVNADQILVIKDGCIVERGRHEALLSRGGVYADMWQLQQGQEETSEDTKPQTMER
# [15] = AML differentiation inducers, ER-HoxA9 marrow cells – cell-based, GFP/MAC1 double positive, flow cytometry, validation set, primary screen (AID 588685;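 active means differentiation response of at least 50%, scaled between solvent and reference control, from cells with both markers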;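 further: compound exposure lasts four days before antibody staining and flow analysis; 0% = DMSO wells and 100% = 5 µM fulvestrant positive control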); conditions: stronger effect = higher value, normalized: vehicle 0, fulvestrant 100
Structure (SMILES),percent of DMSO control GFP [1],GFP response vs DMSO [2],percent response of DMSO control [3],GFP response vs DMSO [4],"GFP response, % of DMSO [5]",double positive events [6] [%],vesicle binding response [6],inhibition [7],superoxide response (% of plate) [8],aptamer binding inhibition [9],inhibition [10],response [11],binding (% of control) [12],efflux inhibition (fraction of control) [13],inhibition [14],differentiation response [15]
Cc1ccc(-n2ncc3c(Nc4cccc(C(=O)O)c4)ncnc32)cc1,100% (inactive),102% (inactive),93% (inactive),105% (inactive),93.9% (inactive),66.3,217% (inactive),-5.84% (inactive),105% (inactive),-2% (inactive),-0.33% (inactive),-4.83% (inactive),101% (inactive),0.1 (inactive),5% (inactive),74.1% (active)
O=C(O)c1cc(-c2ccc3c(c2)OCO3)nc2ccc(Br)cc12,100% (inactive),97.9% (inactive),82.2% (inactive),127% (inactive),88.9% (inactive),67,182% (inactive),-7.7% (inactive),108% (inactive),-3% (inactive),12% (inactive),-4.89% (inactive),105% (inactive),0.18 (inactive),8% (inactive),41.8% (inactive)
COC1(C)CC2C(CC1OC(=O)c1cc([N+](=O)[O-])cc([N+](=O)[O-])c1)C2(C)C (stereo not given),104% (inactive),99.9% (inactive),106% (inactive),178% (active),74.2% (inactive),52.4,222% (inactive),-3.97% (inactive),114% (inactive),5% (inactive),-6.29% (inactive),3.54% (inactive),99.3% (inactive),-0.35 (inactive),9% (inactive),-18% (inactive)
CCOC(=O)c1ccc(N2C(=O)C(CC(N)=O)N(CCc3ccc(OC)c(OC)c3)C2=S)cc1 (stereo not given),96.9% (inactive),105% (inactive),94.9% (inactive),96.4% (inactive),88.8% (inactive),46.3,153% (inactive),-10.5% (inactive),107% (inactive),2% (inactive),18.9% (inactive),1.03% (inactive),97.2% (inactive),0.75 (active),21% (inactive),-21.2% (inactive)
O=C1N=c2ccccc2=C1c1[nH]c(=S)[nH]c1O,98.8% (inactive),96.9% (inactive),106% (inactive),81.3% (inactive),99.6% (inactive),56.8,181% (inactive),2.56% (inactive),98.7% (inactive),-2% (inactive),2.65% (inactive),3.63% (inactive),98% (inactive),-0.12 (inactive),8% (inactive),-19.6% (inactive)
Cc1cc(OC(C(=O)O)c2ccccc2)c2c(C)c(Cc3ccccc3)c(=O)oc2c1 (stereo not given),103% (inactive),98.9% (inactive),97.9% (inactive),100% (inactive),95.1% (inactive),54.5,160% (inactive),-3.04% (inactive),115% (inactive),2% (inactive),1.35% (inactive),5.52% (inactive),95.4% (inactive),-0.05 (inactive),7% (inactive),-3.43% (inactive)
CCOc1cc(C)cc2oc(=O)cc(-c3ccccc3)c12,99.5% (inactive),105% (inactive),92% (inactive),123% (inactive),92.8% (inactive),54.7,138% (inactive),-5.84% (inactive),88.9% (inactive),4% (inactive),14.1% (inactive),8.03% (inactive),102% (inactive),0.18 (inactive),5% (inactive),-16.4% (inactive)
CC(C)CCOCC(=O)Nc1cccc(C(=O)O)c1,99.5% (inactive),107% (inactive),98.8% (inactive),95.4% (inactive),99.7% (inactive),59.8,174% (inactive),10.9% (inactive),110% (inactive),1% (inactive),41.3% (inactive),-5.9% (inactive),103% (inactive),-0.12 (inactive),3% (inactive),11.1% (inactive)
CCN(CC)Cc1c[nH]c2c(C(=O)OC)cccc12,98.8% (inactive),104% (inactive),105% (inactive),102% (inactive),99.1% (inactive),60.2,183% (inactive),10% (inactive),98.4% (inactive),0% (inactive),12.3% (inactive),-5.36% (inactive),105% (inactive),-0.28 (inactive),7% (inactive),-24.4% (inactive)
COc1ccc2c(c1)C(=O)CC(c1ccccc1F)O2 (stereo not given),95.8% (inactive),103% (inactive),93.9% (inactive),92.3% (inactive),87% (inactive),62,135% (inactive),10% (inactive),97% (inactive),0% (inactive),21.8% (inactive),-0.49% (inactive),94.1% (inactive),0.44 (active),-46% (inactive),-11.5% (inactive)
COc1ccc(-c2cc3cc(OC)c(OC)cc3c(C)n2)cc1,103% (inactive),105% (inactive),102% (inactive),90.3% (inactive),90.7% (inactive),53.2,149% (inactive),5.36% (inactive),96% (inactive),6% (inactive),1.41% (inactive),1.33% (inactive),106% (inactive),-0.09 (inactive),-2% (inactive),-8.27% (inactive)
O=C(NNC(=O)c1cccs1)c1ccco1,104% (inactive),104% (inactive),111% (inactive),111% (inactive),111% (inactive),56.8,159% (inactive),-3.04% (inactive),95.2% (inactive),1% (inactive),-10.8% (inactive),8.92% (inactive),102% (inactive),-0.05 (inactive),16% (inactive),1.41% (inactive)
COc1ccc(CNC(=O)C2CCN(C(=O)[C@@H](CC(C)C)NC(=O)OC(C)(C)C)CC2)cc1,98.3% (inactive),90.8% (inactive),98.8% (inactive),92.3% (inactive),92.7% (inactive),63.6,326% (inactive),14.7% (inactive),98.6% (inactive),1% (inactive),-7.96% (inactive),-2.19% (inactive),98.7% (inactive),-0.09 (inactive),8% (inactive),3.03% (inactive)
CC(C)(C)c1csc(N/N=C/c2cccnc2)n1,99% (inactive),106% (inactive),95.9% (inactive),107% (inactive),87.4% (inactive),53.8,163% (inactive),17.5% (inactive),96% (inactive),5% (inactive),5.38% (inactive),1.92% (inactive),99.3% (inactive),-0.12 (inactive),7% (inactive),4.64% (inactive)
O=[N+]([O-])c1ccc2cn[nH]c2c1,102% (inactive),106% (inactive),102% (inactive),93.3% (inactive),97.3% (inactive),60.3,265% (inactive),12.8% (inactive),97.5% (inactive),1% (inactive),-5.23% (inactive),-6.52% (inactive),98.2% (inactive),-0.05 (inactive),10% (inactive),-8.27% (inactive)
C/C(=N\N=C1\NC(=O)C(CC(=O)Nc2ccc(Cl)cc2)S1)c1ccco1 (stereo not given),105% (inactive),101% (inactive),104% (inactive),91.3% (inactive),99.1% (inactive),54.2,112% (inactive),-17% (inactive),101% (inactive),16% (inactive),3.65% (inactive),-0.13% (inactive),94.4% (inactive),0.22 (inactive),8% (inactive),0% (inactive)
O=C(CCN1CCC(c2ccccc2)C1)c1ccc2c(c1)OCCO2 (stereo not given),102% (inactive),134% (inactive),103% (inactive),104% (inactive),102% (inactive),47.2,140% (inactive),13.8% (inactive),94% (inactive),5% (inactive),-9.51% (inactive),2.78% (inactive),103% (inactive),-0.31 (inactive),6% (inactive),-5.05% (inactive)
C=CCc1ccccc1OCC(O)CNC(C)C (stereo not given),103% (inactive),107% (inactive),104% (inactive),108% (inactive),118% (inactive),61.2,209% (inactive),-11.3% (inactive),96.7% (inactive),-32% (inactive),-4.94% (inactive),0.57% (inactive),107% (inactive),0.12 (inactive),-2% (inactive),-11.9% (inactive)
Cn1nc(-c2ccccn2)nc2c(=O)n(C)c(=O)nc1-2,103% (inactive),98.9% (inactive),110% (inactive),105% (inactive),105% (inactive),59.4,165% (inactive),-40.4% (inactive),107% (inactive),61% (active),17.4% (inactive),-11.7% (inactive),94.9% (inactive),-0.12 (inactive),-1% (inactive),-22.8% (inactive)
CN(C)C(=O)C12CCC(C)(c3nc4ccccc4nc31)C2(C)C (stereo not given),104% (inactive),101% (inactive),106% (inactive),99.4% (inactive),99.3% (inactive),62.9,190% (inactive),0.69% (inactive),95.4% (inactive),-1% (inactive),9.98% (inactive),1.66% (inactive),103% (inactive),-0.09 (inactive),5% (inactive),1.41% (inactive)
